# According to PubChem BioAssay (Tox21):
# Several values for one entry are separate records, joined by “and”; a condition that tells them apart may be missing. Identical values can stand only once. Records with an inconclusive call do not appear. Where a call stands in place of a potency, no number is given. More than one record can exist for a structure, and the calls need not agree. Activity calls are given as the source filed them. Unless noted, the call rests on the fitted dose curve; in most records, active means well fitted curve in the direction sought with a large enough effect in the repeat runs; inconclusive means weak or mixed curves; inactive means no such curve, though single readings can be large; an effect the other way counts as inactive or inconclusive.
# Columns and labels:
# [1] = qHTS assay to identify small molecule agonists of the sonic hedgehog signaling (Shh) pathway (AID 1259368; calls by dose curve;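 further: NIH/3T3-derived 3T3Gli1-Luc cells carrying a stable Gli1-driven firefly luciferase reporter; series mostly up to about 92 µM; nearly all actives have a fitted effect of over 15% in size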)
# Outline: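 NIH/3T3-derived 3T3Gli1-Luc cells with stably integrated Gli1-driven firefly luciferase, 2,000 cells/well, compounds added after 4 hr. Incubated 24 hr at 37C, 5% CO2; luminescence read after 30 min with luciferase reagent at room temperature.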
# [2] = qHTS assay to identify small molecule antagonists of the sonic hedgehog signaling (Shh) pathway (AID 1259369; calls by dose curve; further: nearly all actives have a fitted effect of over 45% in size; further: potency means the concentration at half of the fitted maximal effect)
# Outline: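 NIH/3T3-derived Gli1-Luc reporter cells plated 4 h, dosed with compound, then stimulated with conditioned medium for 24 h at 37 C. Firefly luciferase luminescence read after 30 min with detection reagent at room temperature.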
# [3] = biological target: Estrogen receptor beta (Homo sapiens) (UniProt Q92731); experiment: qHTS assay to identify small molecule agonists of the estrogen receptor beta (ER-beta) signaling pathway (AID 1259377; active means well fitted activation curve with a large enough effect in the signal ratio in the repeat runs, not every such curve was filed as active; the % refers to the signal ratio)
# Estrogen receptor beta (Homo sapiens), sequence (Q92731 whole entry, looked up): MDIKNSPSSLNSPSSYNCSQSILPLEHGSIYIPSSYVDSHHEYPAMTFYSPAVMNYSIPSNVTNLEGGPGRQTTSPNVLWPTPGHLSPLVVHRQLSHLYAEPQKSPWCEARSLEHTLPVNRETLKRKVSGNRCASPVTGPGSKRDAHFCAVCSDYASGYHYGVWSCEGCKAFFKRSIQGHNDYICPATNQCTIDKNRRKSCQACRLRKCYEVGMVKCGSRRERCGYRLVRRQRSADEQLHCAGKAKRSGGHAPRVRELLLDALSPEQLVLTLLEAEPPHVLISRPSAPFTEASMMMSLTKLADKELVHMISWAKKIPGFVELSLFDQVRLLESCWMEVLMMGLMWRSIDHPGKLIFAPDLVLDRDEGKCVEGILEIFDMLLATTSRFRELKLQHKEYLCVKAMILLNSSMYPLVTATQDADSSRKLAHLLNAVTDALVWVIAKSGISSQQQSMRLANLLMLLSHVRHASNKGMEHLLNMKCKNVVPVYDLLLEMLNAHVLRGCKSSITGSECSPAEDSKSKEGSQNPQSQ
# Outline: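 Beta-lactamase reporter readout: fluorescence of LiveBLAzer B/G FRET substrate after 2 h at room temperature, following 16 h compound treatment of ER-beta-UAS-bla HEK293T cells at 37C in 2% charcoal-stripped FBS medium.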
# [4] = biological target: Estrogen receptor beta (Homo sapiens) (UniProt Q92731); experiment: qHTS assay to identify small molecule antagonists of the estrogen receptor beta (ER-beta) signaling pathway (AID 1259378; active means well fitted inhibition curve with a large enough effect in the signal ratio in the repeat runs, not every such curve was filed as active; the % refers to the signal ratio)
# Outline: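 Antagonist mode: compounds added to beta-lactamase reporter HEK293T ER-beta-UAS cells stimulated with E2 (1nM final), 16 hr at 37C. LiveBLAzer B/G FRET substrate, 2 hours room temperature, fluorescence read-out.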
# [5] = qHTS assay to identify small molecule agonists of the androgen receptor (AR) signaling pathway in the presence of an antagonist - cell viability counter screen (AID 1259379); further: nearly all actives have a fitted effect of over 25% in size; further: potency means the concentration at half of the fitted maximal effect
# Outline: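 MDA-kb2 cells (MMTV-luciferase, AR/GR), 3,000/well, 5 h attachment, then 3.0 µM nilutamide (final) and compounds at 15 concentrations. Viability by CellTiter-Fluor fluorescence after 16 h at 37 °C, 0% CO2, in the reporter wells.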
# [6] = qHTS assay to identify small molecule agonists of the estrogen receptor beta (ER-beta) signaling pathway - cell viability counter screen (AID 1259380); further: nearly all actives have a fitted effect of over 30% in size; further: potency means the concentration at half of the fitted maximal effect
# Outline: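 ER-beta-UAS-bla HEK293T cells in medium with 2% charcoal-stripped FBS, pre-incubated 6 hr, then treated 16 hr at 37C. Cytotoxicity read in the same wells by CellTiter-Glo luminescence after 30 min at room temperature.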
# [7] = qHTS assay to identify small molecule antagonists of the estrogen receptor beta (ER-beta) signaling pathway - cell viability counter screen (AID 1259382);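 further: HEK293T cells carrying ER-beta-UAS-bla reporter stimulated with estradiol; series mostly up to about 92 µM; nearly all actives have a fitted effect of over 55% in size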
# Outline: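 ER-beta-UAS-bla HEK293T cells in 2% charcoal-stripped FBS medium, treated with compound plus 1 nM 17-beta-estradiol for 16 h at 37C. Viability read by CellTiter-Glo luminescence after 30 min at room temperature in the same wells.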
# [8] = qHTS assay to identify small molecule agonists or antagonists of the thyroid stimulating hormone receptor (TSHR) signaling pathway - wild type cell line counter screen (AID 1259384; calls by dose curve)
# Outline: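 Counter screen in untransfected Hek293: compounds (15-point titration, triplicate) plus phosphodiesterase inhibitor Ro20-1724 added after 18 h plating; 30 min RT. Intracellular cAMP via competitive d2/cryptate immunoassay, 1 h incubation.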
# [9] = biological target: Thyrotropin receptor (Homo sapiens) (UniProt P16473); experiment: qHTS assay to identify small molecule antagonists of the thyroid stimulating hormone receptor (TSHR) signaling pathway (AID 1259385; calls by dose curve; further: nearly all actives have a fitted effect of over 20% in size)
# Thyrotropin receptor (Homo sapiens), sequence (P16473 whole entry, looked up): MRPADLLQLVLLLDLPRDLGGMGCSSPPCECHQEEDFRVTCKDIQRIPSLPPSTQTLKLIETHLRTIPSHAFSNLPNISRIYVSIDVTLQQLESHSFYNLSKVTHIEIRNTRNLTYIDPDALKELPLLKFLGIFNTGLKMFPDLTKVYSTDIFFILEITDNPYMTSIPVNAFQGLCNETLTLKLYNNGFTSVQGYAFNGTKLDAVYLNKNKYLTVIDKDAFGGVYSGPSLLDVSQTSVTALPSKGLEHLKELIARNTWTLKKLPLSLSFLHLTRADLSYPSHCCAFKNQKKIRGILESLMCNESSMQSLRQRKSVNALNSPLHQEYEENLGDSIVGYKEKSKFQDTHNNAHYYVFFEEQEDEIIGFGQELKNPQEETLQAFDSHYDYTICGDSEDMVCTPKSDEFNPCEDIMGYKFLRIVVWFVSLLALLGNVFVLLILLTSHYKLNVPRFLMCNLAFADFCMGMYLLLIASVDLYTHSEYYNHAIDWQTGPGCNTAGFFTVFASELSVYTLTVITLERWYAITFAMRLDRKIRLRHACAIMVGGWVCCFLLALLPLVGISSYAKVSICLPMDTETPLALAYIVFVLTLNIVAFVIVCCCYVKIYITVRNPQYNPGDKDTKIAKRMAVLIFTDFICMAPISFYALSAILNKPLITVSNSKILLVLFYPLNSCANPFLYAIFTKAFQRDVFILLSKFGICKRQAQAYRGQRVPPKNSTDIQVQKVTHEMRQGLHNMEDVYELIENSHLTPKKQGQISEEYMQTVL
# Outline: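 Antagonist mode: compound-treated TSHR-expressing HEK293 cells were stimulated with 1.5 ng/mL TSH (final) in presence of Ro20-1724 for 30 min at RT. HTRF cAMP detection after 1 h; each compound tested at 15 concentrations, triplicate.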
# [10] = qHTS assay to identify small molecule agonists of the estrogen receptor alpha (ER-alpha) signaling pathway in the presence of an antagonist - cell viability counter screen (AID 1259386);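 further: cells exposed to compounds for 22 h at 37 °C before the viability read; nearly all actives have a fitted effect of over 30% in size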; further: potency means the concentration at half of the fitted maximal effect
# Outline: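 Cell viability in VM7Luc4E2 cells (endogenous full-length ER-alpha) measured by CellTiter-Fluor fluorescence in the same wells as the luciferase screen. Cells pre-cultured 5 days in charcoal-stripped serum, then treated 22 h with compounds at 15 concentrations plus 10.0nM ICI-182,780.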
# [11] = biological target: Progesterone receptor (Homo sapiens) (UniProt P06401); experiment: qHTS assay to identify small molecule agonists of the progesterone receptor (PR) signaling pathway (AID 1346784; calls by dose curve; further: nearly all actives have a fitted effect of over 30% in size)
# Progesterone receptor (Homo sapiens), sequence (P06401 whole entry, looked up): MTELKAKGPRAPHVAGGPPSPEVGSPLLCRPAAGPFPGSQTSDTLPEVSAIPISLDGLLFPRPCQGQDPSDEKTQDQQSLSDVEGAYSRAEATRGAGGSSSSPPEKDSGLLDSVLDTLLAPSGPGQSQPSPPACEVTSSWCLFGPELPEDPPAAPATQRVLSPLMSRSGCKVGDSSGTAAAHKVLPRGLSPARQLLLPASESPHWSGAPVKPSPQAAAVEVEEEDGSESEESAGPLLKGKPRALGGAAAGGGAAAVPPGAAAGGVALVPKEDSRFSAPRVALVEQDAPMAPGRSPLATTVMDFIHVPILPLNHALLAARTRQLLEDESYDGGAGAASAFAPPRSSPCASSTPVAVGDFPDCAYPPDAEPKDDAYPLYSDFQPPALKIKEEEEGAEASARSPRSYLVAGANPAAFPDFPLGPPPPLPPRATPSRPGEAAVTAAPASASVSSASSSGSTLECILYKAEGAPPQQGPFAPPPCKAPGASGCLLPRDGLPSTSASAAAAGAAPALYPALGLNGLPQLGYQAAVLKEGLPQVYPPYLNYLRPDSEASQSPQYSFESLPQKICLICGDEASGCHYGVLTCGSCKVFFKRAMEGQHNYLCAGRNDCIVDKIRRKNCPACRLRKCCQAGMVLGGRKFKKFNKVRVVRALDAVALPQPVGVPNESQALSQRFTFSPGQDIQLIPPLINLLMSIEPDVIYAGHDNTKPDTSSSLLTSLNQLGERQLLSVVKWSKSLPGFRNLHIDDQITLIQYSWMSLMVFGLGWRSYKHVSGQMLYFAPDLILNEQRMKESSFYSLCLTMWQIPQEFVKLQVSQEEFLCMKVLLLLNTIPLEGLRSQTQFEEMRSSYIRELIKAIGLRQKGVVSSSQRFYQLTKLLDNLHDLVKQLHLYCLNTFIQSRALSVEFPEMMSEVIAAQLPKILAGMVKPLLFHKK
# Outline: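 HEK 293T PR-UAS-bla reporter cells, 2% charcoal-stripped FBS; 6 hr settle at 37C/5% CO2, compound (DMSO) 16 hr, LiveBLAzer B/G FRET substrate 2 hr RT, fluorescence intensity read.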
# [12] = biological target: Progesterone receptor (Homo sapiens) (UniProt P06401); experiment: qHTS assay to identify small molecule antagonists of the progesterone receptor (PR) signaling pathway (AID 1346795; active means well fitted inhibition curve with a large enough effect in the signal ratio in the repeat runs, not every such curve was filed as active; the % refers to the signal ratio)
# Outline: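 Beta-lactamase reporter, HEK293T PR-UAS-bla line; 2% charcoal-stripped FBS; 6 hr pre-incubation, 37C/5% CO2. Compound + R5020 1 nM final, 16 hr. LiveBLAzer B/G FRET substrate, 2 hr RT; fluorescence intensity read.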
# [13] = qHTS assay to identify small molecule antagonists of the progesterone receptor (PR) signaling pathway - cell viability counter screen (AID 1346798); further: series mostly up to about 92 µM; nearly all actives have a fitted effect of over 50% in size
# Outline: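 Luminescence readout (CellTiter-Glo, 30 min, RT) of viability in PR-UAS-bla HEK293T cells exposed to compound and R5020 agonist for 16 hr at 37C, 5% CO2; run in the same wells as the beta-lactamase reporter read.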
# [14] = qHTS assay to identify small molecule agonists of the progesterone receptor (PR) signaling pathway - cell viability counter screen (AID 1346799; calls by dose curve; further: nearly all actives have a fitted effect of over 45% in size)
# Outline: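 HEK293T PR-UAS-bla, 3,000 cells/well, 2% charcoal-stripped FBS; 6 h settle, compound 16 h at 37C/5% CO2; LiveBLAzer 2 h RT, then CellTiter-Glo 30 min RT, luminescence read.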
# [15] = qHTS assay to identify small molecule antagonists of the TGF-beta/Smad signaling pathway - cell viability counter screen (AID 1346824); further: nearly all actives have a fitted effect of over 50% in size
# Outline: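 Cytotoxicity counter-screen run in the same wells as the beta-lactamase Smad reporter read: CellTiter-Glo luminescence after 30 min at room temperature. HEK 293T SBE-bla cells had 5 hr compound exposure at 37 C with TGF-beta1 (0.25 ng/mL stock).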
# [16] = qHTS assay to identify small molecule agonists of the TGF-beta/Smad signaling pathway - cell viability counter screen (AID 1346829); further: top concentration of the series differs between compounds; nearly all actives have a fitted effect of over 45% in size
# Outline: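 Here the cytotoxicity of library compounds is measured in SBE-bla HEK 293T cells treated for 5 hr, using CellTiter-Glo added to wells already read for the beta-lactamase reporter.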
# [17] = qHTS assay to identify small molecule agonists of the TGF-beta/Smad signaling pathway (AID 1346859; active means well fitted activation curve with a large enough effect in the signal ratio in the repeat runs, not every such curve was filed as active; the % refers to the signal ratio; further: series mostly up to about 77 µM)
# Outline: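 Read-out: fluorescence at 460 and 530 nm (405 nm excitation) after a 2 hr room-temperature incubation with beta-lactamase FRET substrate. SBE-bla HEK 293T cells had been treated with test compounds for 5 hr at 37 C.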
# [18] = biological target: Thyrotropin-releasing hormone receptor (Homo sapiens) (UniProt P34981); experiment: qHTS assay to identify small molecule antagonists of the thyrotropin-releasing hormone receptor (TRHR) signaling pathway (AID 1346877; active means well fitted inhibition curve with a large enough effect in the repeat runs, not every such curve was filed as active; further: series mostly up to about 51 µM)
# Thyrotropin-releasing hormone receptor (Homo sapiens), sequence (P34981 whole entry, looked up): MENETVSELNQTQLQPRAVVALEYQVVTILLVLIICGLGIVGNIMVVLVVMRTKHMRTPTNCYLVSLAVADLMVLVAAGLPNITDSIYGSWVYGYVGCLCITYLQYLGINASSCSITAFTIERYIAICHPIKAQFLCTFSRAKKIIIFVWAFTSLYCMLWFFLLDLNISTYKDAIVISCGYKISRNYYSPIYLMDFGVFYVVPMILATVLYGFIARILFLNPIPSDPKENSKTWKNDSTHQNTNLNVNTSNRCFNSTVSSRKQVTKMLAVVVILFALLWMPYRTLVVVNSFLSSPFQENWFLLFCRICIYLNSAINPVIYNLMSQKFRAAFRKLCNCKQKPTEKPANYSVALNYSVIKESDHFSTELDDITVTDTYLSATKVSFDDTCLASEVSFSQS
# Outline: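 TRHR-expressing HEK293 cells loaded with calcium dye for 2 h at 37 C; compounds pre-incubated 5 min at room temperature before TRH challenge at 1 nM final. Intracellular calcium fluorescence read kinetically for 3 min; 15 concentrations in triplicate.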
# [19] = biological target: Estrogen receptor (Homo sapiens) (UniProt P03372); experiment: qHTS assay to identify small molecule agonists of the estrogen receptor alpha (ER-alpha) signaling pathway in the presence of an antagonist (AID 1259383; calls by dose curve; further: top concentration of the series differs between compounds; nearly all actives have a fitted effect of over 15% in size)
# Estrogen receptor (Homo sapiens), sequence (P03372 whole entry, looked up): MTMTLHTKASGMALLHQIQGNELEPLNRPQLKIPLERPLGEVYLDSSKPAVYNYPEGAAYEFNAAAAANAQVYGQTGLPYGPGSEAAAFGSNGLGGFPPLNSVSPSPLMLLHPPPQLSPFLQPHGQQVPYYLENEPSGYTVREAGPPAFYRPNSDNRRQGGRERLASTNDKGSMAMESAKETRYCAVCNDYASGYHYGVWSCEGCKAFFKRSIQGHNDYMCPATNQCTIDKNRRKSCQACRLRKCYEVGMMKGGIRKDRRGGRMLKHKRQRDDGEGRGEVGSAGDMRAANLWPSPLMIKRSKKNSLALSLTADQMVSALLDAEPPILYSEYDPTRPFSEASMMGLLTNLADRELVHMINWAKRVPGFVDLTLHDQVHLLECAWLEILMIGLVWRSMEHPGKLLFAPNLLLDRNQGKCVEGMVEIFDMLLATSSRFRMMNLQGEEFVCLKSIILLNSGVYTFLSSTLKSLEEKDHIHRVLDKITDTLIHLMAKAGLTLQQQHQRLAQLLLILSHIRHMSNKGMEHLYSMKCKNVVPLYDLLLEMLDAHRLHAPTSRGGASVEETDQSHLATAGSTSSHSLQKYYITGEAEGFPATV
# Outline: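 VM7Luc4E2 cells express endogenous full-length ER-alpha with an ERE-luciferase reporter and were hormone-deprived for 5 days. Compounds at 15 concentrations were added with 10.0nM ICI-182,780 for 22hr at 37C. Luminescence was read with ONE-Glo.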
# [20] = biological target: Androgen receptor (Homo sapiens) (UniProt P10275); experiment: qHTS assay to identify small molecule agonists of the androgen receptor (AR) signaling pathway in the presence of an antagonist (AID 1259381; calls by dose curve; further: nearly all actives have a fitted effect of over 15% in size)
# Androgen receptor (Homo sapiens), sequence (P10275 whole entry, looked up): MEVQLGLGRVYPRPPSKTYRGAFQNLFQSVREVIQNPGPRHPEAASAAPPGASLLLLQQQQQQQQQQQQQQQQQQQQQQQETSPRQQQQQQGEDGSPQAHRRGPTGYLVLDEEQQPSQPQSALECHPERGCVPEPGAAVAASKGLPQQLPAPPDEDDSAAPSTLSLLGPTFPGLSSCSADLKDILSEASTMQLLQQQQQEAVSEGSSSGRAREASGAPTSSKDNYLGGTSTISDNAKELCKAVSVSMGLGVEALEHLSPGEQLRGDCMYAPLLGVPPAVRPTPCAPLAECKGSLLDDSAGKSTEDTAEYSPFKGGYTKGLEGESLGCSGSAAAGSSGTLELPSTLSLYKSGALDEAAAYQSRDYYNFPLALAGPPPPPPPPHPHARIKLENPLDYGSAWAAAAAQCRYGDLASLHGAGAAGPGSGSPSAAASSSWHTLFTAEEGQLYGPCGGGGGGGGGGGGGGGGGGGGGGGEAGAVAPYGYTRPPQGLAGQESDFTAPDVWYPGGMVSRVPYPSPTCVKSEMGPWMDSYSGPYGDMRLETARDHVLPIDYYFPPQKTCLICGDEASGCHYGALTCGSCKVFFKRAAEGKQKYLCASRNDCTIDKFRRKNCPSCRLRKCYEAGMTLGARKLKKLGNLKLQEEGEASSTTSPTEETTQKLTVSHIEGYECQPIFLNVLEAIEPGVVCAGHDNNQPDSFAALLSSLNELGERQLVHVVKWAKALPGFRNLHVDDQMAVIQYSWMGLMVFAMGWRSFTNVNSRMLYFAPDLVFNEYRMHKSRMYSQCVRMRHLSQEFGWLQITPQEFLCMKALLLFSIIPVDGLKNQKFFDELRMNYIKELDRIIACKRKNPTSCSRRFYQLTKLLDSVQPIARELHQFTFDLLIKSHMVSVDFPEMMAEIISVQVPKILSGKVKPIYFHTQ
# Outline: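 MDA-kb2 cells carrying MMTV-luciferase (AR/GR responsive), 3,000 cells/well, co-treated with 3.0 uM nilutamide final. Compounds at 15 concentrations, 16 hr at 37C without CO2. Luciferase luminescence read after 30 min with ONE-Glo.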
Compound,outcome [1],Potency [2],Potency [3],Potency [4],Potency [5],Potency [6],Potency [7],outcome [8],outcome [9],Potency [10],Potency [11],Potency [12],Potency [13],Potency [14],Potency [15],Potency [16],outcome [17],outcome [18],Potency [19],Potency [20]
Cc1ccc(N)c(S(=O)(=O)O)c1,inactive,inactive,inactive,inactive,inactive,inactive,inactive,inactive,inactive,inactive,inactive,inactive,inactive,inactive,inactive,inactive,inactive,inactive,–,–
CCc1ccccc1O,inactive,inactive,inactive,inactive,inactive,inactive,–,inactive,inactive,inactive,inactive,inactive,inactive,inactive,inactive,inactive,inactive,inactive,inactive,–
Cn1c([N+](=O)[O-])cnc1COC(N)=O,inactive,inactive,inactive,inactive,inactive,inactive,–,–,–,inactive,inactive,inactive,inactive,inactive,inactive,inactive,inactive,–,inactive,–
COCC(=O)O,inactive,1.25 µM (active) and inactive,inactive,inactive,inactive,inactive,–,inactive,inactive,inactive,inactive,inactive,inactive,inactive,inactive,inactive,inactive,–,inactive,–
O=C1CCCCC1,inactive,inactive,inactive,–,inactive,inactive,inactive,–,–,inactive,inactive,inactive,inactive,inactive,inactive,inactive,inactive,inactive,inactive,inactive
CCCCCCCCC,inactive,inactive,inactive,inactive,inactive,inactive,inactive,inactive,inactive,inactive,inactive,inactive,inactive,inactive,inactive,inactive,inactive,inactive,inactive,–
CCCCCCCCCCCCOCC1CO1 (stereo not given),inactive,inactive,inactive,inactive,inactive,inactive,–,inactive,inactive,inactive,inactive,inactive,inactive,inactive,inactive,inactive,inactive,inactive,inactive,–
O=S(=O)(O)c1cc(S(=O)(=O)O)c2c(N=Nc3ccccc3)c(O)ccc2c1,inactive,inactive,inactive,inactive,30.8 µM (active) and 54.5 µM (active),inactive,inactive,inactive,inactive,61.4 µM (active) and 27.3 µM (active),inactive,inactive,inactive,inactive,inactive,inactive,inactive,inactive,inactive,–
CCCCCCC(C)(C)S,inactive,inactive,inactive,inactive,inactive,inactive,–,inactive,inactive,inactive,inactive,inactive,inactive,inactive,inactive,inactive,inactive,inactive,–,–
CCCCC/C=C\C/C=C\CCCCCCCC(=O)OC,inactive,inactive and 24.3 µM (active),inactive,inactive,inactive,inactive and 48.6 µM (active),inactive,inactive,inactive,inactive,inactive,inactive,inactive,inactive,inactive,inactive,inactive,–,inactive,–
Cc1cc(Cc2ccc(N)c(C)c2)ccc1N,inactive,inactive,inactive,inactive,inactive,–,–,–,–,inactive,inactive,–,inactive,inactive,inactive,inactive,inactive,inactive,–,–
CCCCC(CC)COC(=O)/C=C\C(=O)OCC(CC)CCCC (stereo not given),inactive,inactive,inactive,inactive,inactive,inactive,inactive,inactive,inactive,inactive,inactive,inactive,inactive,inactive,inactive,inactive,inactive,inactive,–,inactive
O=Nc1ccc(O)cc1,inactive,inactive,inactive,inactive,47.4 µM (active) and inactive,inactive,inactive,inactive,inactive,47.4 µM (active) and inactive,–,–,inactive,inactive,inactive,inactive,inactive,inactive,inactive,inactive
Cc1ccc(C(=O)O)o1,inactive,inactive,inactive,inactive,inactive,inactive,inactive,inactive,inactive,inactive,inactive,inactive,inactive,inactive,inactive,inactive,inactive,–,–,–
Cc1cc(O)cc(C)c1Cl,inactive,3.06 µM (active),inactive,inactive,inactive,inactive,–,inactive,inactive,inactive,inactive,inactive,inactive,inactive,inactive,inactive,inactive,inactive,–,–
